Growth data for 6 compounds are collected here from PubChem BioAssay (NCI).

Some test systems named below: MOLT-4 leukemia; SR leukemia; RPMI-8226 leukemia; OVCAR-8 ovarian; OVCAR-5 ovarian; OVCAR-4 ovarian; SK-OV-3 ovarian; IGROV1 ovarian; OVCAR-3 ovarian; HS 578T breast; NCI/ADR-RES ovarian; T-47D breast; BT-549 breast; MDA-MB-435 melanoma; SW-620 colon; MCF7 breast; HCT-116 colon; HCC-2998 colon; KM12 colon.
Common to all, as to assay: NCI-60 one-dose screen, 48 h (100 = growth as untreated, 0 = no growth, -100 = all killed)
Holding throughout (settings): 10 µM unless noted

SMILES strings stand for the structures. Compounds without any hit were thinned out: in the full panel of roughly 83,000, 20% have a hit.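 Cells were grown in 96-well plates and exposed to the test compound at a single concentration for 48 hours; results are reported as percent growth, with values below 10 considered active.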 A number with no mark means an inactive call. The source made the active and inactive calls.

Turning to `N/C(=N\N=C\c1ccc(-c2ccccc2)cc1)N[N+](=O)[O-]`, the growth was 5.54% (active) in the assay on MOLT-4 leukemia; 5.79% (active) in the assay on SR leukemia; 20.1% in the assay with RPMI-8226 leukemia; 42.6% in the assay on OVCAR-8 ovarian; 56.9% with OVCAR-5 ovarian; 61.5% in the assay with OVCAR-4 ovarian. Besides, the growth in the assay with SK-OV-3 ovarian is 35.4%; in the assay on IGROV1 ovarian, 34.6%; in the assay on OVCAR-3 ovarian it was -19.8% (active); in the assay with HS 578T breast it was 44.3%; with NCI/ADR-RES ovarian, 19.4%; in the assay on T-47D breast, 36.1%. Moreover, the growth in the assay with BT-549 breast is 52%; in the assay on MDA-MB-435 melanoma it was -27.4% (active); in the assay on SW-620 colon, 20.7%; with MCF7 breast, 13.6%; with HCT-116 colon, 28.7%; in the assay on HCC-2998 colon, 60.9%. For the same compound, the growth with KM12 colon is 32.1%.
In the case of `COc1ccc(/C=C\c2cc(OC)c(OC)c(OC)c2)c(NS(=O)(=O)c2ccc(F)cc2)c1O`, the growth with MOLT-4 leukemia was 19.6%; in the assay on SR leukemia it was 19%; in the assay with RPMI-8226 leukemia, 23.3%; with OVCAR-8 ovarian, 22.5%; in the assay with OVCAR-5 ovarian, 40.4%; in the assay on OVCAR-4 ovarian, 29.3%. For the same compound, the growth in the assay on SK-OV-3 ovarian is 12.4%; in the assay with IGROV1 ovarian, 28.3%; with OVCAR-3 ovarian, -37.8% (active); with HS 578T breast, 25.3%; in the assay with NCI/ADR-RES ovarian it was 2.13% (active); with T-47D breast it was 103%. Besides, the growth is 24% with BT-549 breast; -34.9% (active) in the assay with MDA-MB-435 melanoma; 21.1% in the assay with SW-620 colon; 9.22% (active) with MCF7 breast; 7.7% (active) in the assay with HCT-116 colon; 14.9% with HCC-2998 colon. Further, the growth with KM12 colon was 1.13% (active).
For `C/C(=C\c1cc(C(F)(F)F)nn1CCNC(=O)OC(C)(C)C)[C@@H]1C[C@@H]2O[C@]2(C)CCC[C@H](C)[C@H](O)[C@@H](C)C(=O)C(C)(C)[C@@H](O)CC(=O)O1`, the growth in the assay with MOLT-4 leukemia is 25.1%; in the assay on SR leukemia, 28.1%; in the assay on RPMI-8226 leukemia it was 22.9%; with OVCAR-8 ovarian, 61.8%; in the assay with OVCAR-5 ovarian, 68.7%; in the assay on OVCAR-4 ovarian, 71.4%. The growth in the assay on SK-OV-3 ovarian is 86.3%; in the assay on IGROV1 ovarian, 49.2%; in the assay with OVCAR-3 ovarian, 30.8%; with HS 578T breast, 61.3%; with NCI/ADR-RES ovarian, 28%; in the assay on T-47D breast, 57.8%. The growth is 73.2% in the assay on BT-549 breast; -27.6% (active) in the assay with MDA-MB-435 melanoma; 34.7% in the assay with SW-620 colon; 31.2% in the assay on MCF7 breast; 23.3% with HCT-116 colon; 57.3% in the assay on HCC-2998 colon. For the same compound, the growth in the assay on KM12 colon was 20.3%.
With `O=[N+]([O-])c1cc([N+](=O)[O-])c(Nn2c3ccccc3c3ccccc32)c([N+](=O)[O-])c1`, the growth in the assay with MOLT-4 leukemia is 0.889% (active); in the assay with SR leukemia it was 1.48% (active); with RPMI-8226 leukemia, -20.5% (active); with OVCAR-8 ovarian, 5.97% (active); in the assay with OVCAR-5 ovarian, 29.4%; with OVCAR-4 ovarian, 6.45% (active). Besides, the growth in the assay on SK-OV-3 ovarian was -17.2% (active); in the assay with IGROV1 ovarian, 22.8%; with OVCAR-3 ovarian, 12.4%; in the assay on HS 578T breast, 5.42% (active); in the assay with NCI/ADR-RES ovarian, 7.52% (active); in the assay on T-47D breast, -17.3% (active). Besides, the growth was -27.4% (active) in the assay with BT-549 breast; 0.936% (active) in the assay on MDA-MB-435 melanoma; 11.1% in the assay with SW-620 colon; 2.34% (active) in the assay with MCF7 breast; -10.1% (active) with HCT-116 colon; 1.54% (active) in the assay with HCC-2998 colon. The growth with KM12 colon was 4.34% (active).
On to `COC(=O)C12CC(NC(=O)c3csc([C@@H](C[C@H](C(C)C)N(C)C(=O)[C@@H](NC(=O)[C@H]4CCCCN4C)C4CC4)OC(C)=O)n3)(C1)C2`, for which the growth in the assay on MOLT-4 leukemia was 15.9%; with SR leukemia, 17.5%; with RPMI-8226 leukemia, 22.9%; in the assay with OVCAR-8 ovarian it was 19.3%; with OVCAR-5 ovarian, 35.7%; in the assay with OVCAR-4 ovarian it was 43.5%. Moreover, the growth in the assay with SK-OV-3 ovarian is 3% (active); with IGROV1 ovarian, 29.5%; in the assay with OVCAR-3 ovarian it was -25.2% (active); in the assay on HS 578T breast it was 33.1%; in the assay with NCI/ADR-RES ovarian, 43.7%; with T-47D breast, 43.4%. Moreover, the growth in the assay with BT-549 breast was -10.9% (active); in the assay with MDA-MB-435 melanoma, -40.9% (active); with SW-620 colon, 25.4%; in the assay on MCF7 breast it was 19.2%; in the assay on HCT-116 colon it was 1.78% (active); in the assay with HCC-2998 colon, 21.8%. Further, the growth with KM12 colon is 1.43% (active).
With `Nc1c(F)cc(-c2nc3cc(F)ccc3[se]2)cc1F`, the growth is 78.7% in the assay with MOLT-4 leukemia; 20.6% in the assay with SR leukemia; 48.8% in the assay with RPMI-8226 leukemia; 95.5% with OVCAR-8 ovarian; 31.1% with OVCAR-5 ovarian; 48.9% in the assay with OVCAR-4 ovarian. For the same compound, the growth with SK-OV-3 ovarian is 61.4%; in the assay on IGROV1 ovarian, 19.5%; with OVCAR-3 ovarian, 71.3%; in the assay with HS 578T breast, 94.7%; with NCI/ADR-RES ovarian, 94.6%; with T-47D breast it was 5.78% (active). Moreover, the growth is 78.9% in the assay with BT-549 breast; 106% in the assay on MDA-MB-435 melanoma; 95.2% in the assay with SW-620 colon; 2.27% (active) in the assay on MCF7 breast; 37.1% in the assay on HCT-116 colon; -44.5% (active) in the assay on HCC-2998 colon. Further, the growth in the assay on KM12 colon is 42.5%.
